In PubChem BioAssay AID1069 (NMMLSC, 2008) one finds side scatter shift data, which are given here for 40 molecules.

A short description of the test: activators of LNCaP cell differentiation, retest, confirmation, side scatter shift, flow cytometry (AID 1069).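 Further: LNCaP human prostate cancer cells in low-serum medium with charcoal-stripped FBS; percent of cells with raised granularity gated so DMSO controls show 10%.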 To be noted: 4 d, stronger effect = higher value. For orientation: In flow cytometry, cells or beads pass a laser one at a time.

Activity calls are given as the source filed them.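 How the source made its calls: active means high combined rank on largest and smallest cell-count-weighted shift across three tests, rank score above 45, floors 50 and 25 (some results past the limit were not filed as active); inactive means the rest.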

As to `Cc1ccc(CNc2nc3ccccc3n3nnnc23)cc1`, the side scatter shift (at 100 µM) is 33.1% (inactive) and the side scatter shift (side scatter shift, at 10 µM) amounted to 7%.
The matching figures for `O=C(NCC(c1cccnc1)N1CCOCC1)c1cccc(Cl)c1` (stereo not given): 11.4% (inactive) and 13.9%.
Turning to `CCOc1cccc(-c2nnc3n2N=C(c2cc(OC)ccc2OC)CS3)c1`, the side scatter shift reads like this: (at 100 µM) 0% (inactive); (side scatter shift, at 10 µM) 14.1%.
Consider `Cc1ccccc1-c1nc(CN2CCC(C(=O)NCC3CCCO3)CC2)c(C)o1` (stereo not given), for which the side scatter shift was 22.5% (inactive) (at 100 µM) and 7.1% (side scatter shift, at 10 µM).
The matching figures for `O=C(CCN1C(=O)COc2ccccc21)NCCCN1CCN(c2ccc(F)cc2)CC1`: 45.3% (inactive) and 7.5%.
The matching figures for `CCOC(=O)N1CCN(CC(=O)Nc2cc(C)nn2-c2nc3ccccc3s2)CC1`: 19.3% (inactive) and 2.6%.
In the same order, the values of `COc1ccccc1N1CCN(c2nc3ccccc3nc2C(C#N)C(=O)OC(C)C)CC1` (stereo not given) are 78.2% (active) and 21.1%.
Regarding `Cc1oc(-c2ccc(Cl)cc2)nc1CN1CCC(C(=O)NCc2ccco2)CC1`, the side scatter shift was 37.1% (inactive) (at 100 µM) and 9.6% (side scatter shift, at 10 µM).
The matching figures for `CCn1c(=O)cc(SCC(=O)N2CCN(C3CCCCC3)CC2)c2ccccc21`: 16.7% (inactive) and 6.55%.
In the same order, the values of `Cc1ccc(Nc2cc(=O)n(C3CCCCC3)c(=O)[nH]2)cc1C` are 0% (inactive) and 10.6%.
As for `COc1ccc(N2CCN(CCCNC(=O)CCCn3c(=O)[nH]c4ccsc4c3=O)CC2)cc1`, the side scatter shift reads like this: (at 100 µM) 7.7% (inactive); (side scatter shift, at 10 µM) 20.6%.
`O=C(C1CCN(S(=O)(=O)c2cccc3nsnc23)CC1)N1CC=C(c2ccccc2)CC1`: the side scatter shift runs as follows: (at 100 µM) 25.9% (inactive); (side scatter shift, at 10 µM) 9.3%.
On to `C=C(C)Cn1c(-c2ccccc2)nc2ccccc21`, for which the side scatter shift (at 100 µM) was 6.3% (inactive) and the side scatter shift (side scatter shift, at 10 µM) turned out to be 4.15%.
The matching figures for `O=C(NCCCN1CCOCC1)c1cc2c(s1)CSC2`: 13.1% (inactive) and 9.2%.
The matching figures for `c1ccc(OCCCn2nnc(-c3cccnc3)n2)cc1`: 15.4% (inactive) and 3.1%.
In the case of `CCc1ccc(-c2nc(CN3CCC(C(=O)N4CCN(c5ccccc5)CC4)CC3)c(C)o2)cc1`, the side scatter shift (at 100 µM) is 44.4% (inactive) and the side scatter shift (side scatter shift, at 10 µM) worked out at 19.8%.
For the molecule `Cc1cc(=O)oc(C)c1C(=O)NCCCN1CCN(c2ccccc2F)CC1`, the side scatter shift was 32.8% (inactive) (at 100 µM) and 2.1% (side scatter shift, at 10 µM).
As for `CCOC(=O)Cn1nc(-c2ccc(Cl)cc2)cc1N`, the side scatter shift reads like this: (at 100 µM) 11.4% (inactive); (side scatter shift, at 10 µM) 4.7%.
The matching figures for `N#C/C(=C\c1ccc(O)c(O)c1)C(=O)NCCCc1ccccc1`: 28.9% (inactive) and 7.05%.
Turning to `Nc1ccc(-n2ccnc2)cc1`, the side scatter shift is 37.6% (inactive) (at 100 µM) and 7.5% (side scatter shift, at 10 µM).
For the molecule `Cc1oc(-c2ccc(Cl)cc2)nc1CN1CCCC(C(=O)NCCCN2CCCC2=O)C1` (stereo not given), the side scatter shift was 14% (inactive) (at 100 µM) and 13.6% (side scatter shift, at 10 µM).
In the same order, the values of `Cc1cc(=O)oc(C)c1C(=O)NCCCN1CCN(c2ccc(F)cc2)CC1` are 8.5% (inactive) and 5.05%.
Regarding `CCOC(=O)c1sc2ncnc(N3CCN(c4ccc(OC)cc4)CC3)c2c1C`, the side scatter shift (at 100 µM) was 25% (inactive) and the side scatter shift (side scatter shift, at 10 µM) worked out at 9.55%.
The matching figures for `Cn1c(=O)cc(OCC(=O)NCCCN2CCN(c3ccccc3F)CC2)c2ccccc21`: 66.5% (active) and 4.5%.
`O=C(NCCCN1CCN(c2cccc(Cl)c2)CC1)c1cccc(N2CCCC2=O)c1`: the side scatter shift (at 100 µM) was 50.5% (active) and the side scatter shift (side scatter shift, at 10 µM) worked out at 7.7%.
In the same order, the values of `Cn1c(=O)[nH]c(=O)c2c1nc(Br)n2CCCSc1nc2ccccc2o1` are 0% (inactive) and 8%.
As to `Cc1ccccc1-c1nc(CN2CCC(C(=O)NCc3cccnc3)CC2)c(C)o1`, the side scatter shift is 36.9% (inactive) (at 100 µM) and 1.35% (side scatter shift, at 10 µM).
In the same order, the values of `Cc1ccccc1OCc1nc(-c2ccc(NC(=O)c3ccc4c(c3)OCO4)cc2)no1` are 32.3% (inactive) and 4.6%.
The matching figures for `CCc1ccc(-c2nc(CN3CCCC(C(=O)O)C3)c(C)o2)cc1` (stereo not given): 12.4% (inactive) and 9%.
In the same order, the values of `COc1ccc2cc3cc(C(=O)Nc4ccccc4N4CCN(C)CC4)oc3nc2c1` are 68.3% (active) and 42.7%.
On to `Cc1oc(-c2ccc(Cl)cc2)nc1CN1CCC(C(=O)N2CCc3ccccc3C2)CC1`, for which the side scatter shift is, setting by setting: (at 100 µM) 44.4% (inactive); (side scatter shift, at 10 µM) 17%.
In the same order, the values of `CCc1nnc(NC(=O)CSc2nc3ccccc3s2)s1` are 5.7% (inactive) and 5%.
In the same order, the values of `CC(C)N1CCC2(CC1)N=C(c1ccc3c(c1)OCO3)CC(c1cc(Cl)ccc1O)N2` (stereo not given) are 26.1% (inactive) and 18.8%.
In the same order, the values of `O=C(c1ccc(COCC(F)(F)F)o1)N1CCCCCC1` are 16.9% (inactive) and 4.95%.
Consider `CCC(C)NC(=O)c1cn(C)c(=O)c2cc(OC)c(OC)cc12` (stereo not given), for which the side scatter shift by setting is: (at 100 µM) 25.6% (inactive); (side scatter shift, at 10 µM) 5.2%.
In the same order, the values of `COc1ccc(OC)c(CNC(=O)CCNC(=O)Cn2ccc3ccccc3c2=O)c1` are 12.7% (inactive) and 7.3%.
In the same order, the values of `COc1ccc(N2CCN(CCCNC(=O)CC3Oc4ccc(C)cc4NC3=O)CC2)cc1` (stereo not given) are 50% (active) and 9.05%.
In the same order, the values of `Cc1ccc(-n2nc3cc(Cl)c(NC(=O)c4ccco4)cc3n2)cc1` are 20.7% (inactive) and 2.8%.
For `COC(=O)Nc1sc2c(c1C(N)=O)CCCCCC2`, the side scatter shift by setting is: (at 100 µM) 10% (inactive); (side scatter shift, at 10 µM) 5.65%.
Turning to `COC(=O)c1[nH]c2c(c1C)C(=O)CCC2`, the side scatter shift is 7.2% (inactive) (at 100 µM) and 3.6% (side scatter shift, at 10 µM).
